Here are results for 11 molecules from PubChem BioAssay (NCATS).

Records with an inconclusive call do not appear. Activity calls are given as the source filed them. Unless noted, calls follow the shape of the dose curve; as a rule, active = well fitted inhibition curve with a large enough effect; inconclusive = small, poorly fitted or top-dose-only effect; inactive = flat fitted curve, though single readings scatter.

A short description of test [1]: qHTS drug screen for cell cycle checkpoint inhibitors in PARPi-resistant BRCA-mutant ovarian cancer cell lines. (AID 1963452; calls by dose curve). The conditions noted are these: PEO1/OlaR viability, CellTiter-Glo luminescence, 96 h, stronger effect = lower value. The method in brief: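 PEO1, PEO4 and PEO1/OlaR ovarian cancer cells, 600 per well, exposed 96 h at 37C to a dilution series. Viability read by CellTiter-Glo luminescence, normalized to DMSO and empty wells; activity summarized as Z-AUC.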

Test [2] is described as follows: qHTS profiling for inhibitors of Plasmodium falciparum proliferation (AID 504749). Also: nearly all actives have a fitted effect of over 60% in size. Also: potency is read from the fitted curve at half-maximal effect.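 As to activity, negative = inhibition: 0% = DMSO vehicle and full inhibition = artemisinin control.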 The conditions noted are these: P. falciparum in erythrocytes, SYBR Green DNA, 72 h. The method in brief:
(§1)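 SYBR Green fluorescence of parasite DNA, read after lysis and overnight dark incubation, measured growth over 72 h in erythrocyte culture at 0.3% parasitemia and 2.5% hematocrit. Data normalised to DMSO and 0.29 uM artemisinin, with plate-drift correction.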

For test [3], the system named is 3D7. The description is as above. To be noted: P. falciparum in erythrocytes, SYBR Green DNA, 72 h; series mostly up to 28.7 µM. The method in brief: as §1
In test [4] the test system is AA1029. The test is described as above. To be noted: P. falciparum in erythrocytes, SYBR Green DNA, 72 h; series mostly up to 28.7 µM. Put shortly:
as §1

Test [5] has as its system AS120. The test is described as above. To be noted: P. falciparum in erythrocytes, SYBR Green DNA, 72 h; series mostly up to 28.7 µM. Put shortly: as §1
Test [6] has as its system ATS189. The test is described as above. The conditions noted are these: P. falciparum in erythrocytes, SYBR Green DNA, 72 h; series mostly up to 28.7 µM. Put shortly: as §1
Test [7] deals with 7G8. The description is as above. The conditions noted are these: P. falciparum in erythrocytes, SYBR Green DNA, 72 h; series mostly up to 28.7 µM. The method in brief:
as §1

Test [8] can be described thus: qHTS for identification of novel therapeutic agents for treatment of microphthalmiaassociated transcription factor (MiT) renal cell carcinoma (RCC) (AID 1963991). The conditions noted are these: CellTiter-Glo, 48 h, stronger effect = lower value. Put shortly: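 Viability of three TFE3-fusion renal carcinoma lines measured by CellTiter-Glo after 48 h treatment with each of 1912 compounds at 11 concentrations. Responses scaled between DMSO (100%) and empty wells (0%) before curve fitting.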

[9] abbreviates: measured here: PEO1 parental Z-AUC.
Setting [10] is: at 28.7 µM (top of the series), parasite line A.
The mark [11] stands for this setting: at 28.7 µM (top of the series), parasite line B.
[12] abbreviates: TFE3-RCC UOK109 viability, measured here: UOK109 Z-AUC.
The mark [13] stands for this setting: TFE3-RCC viability, measured here: UOK124 Z-AUC.
Setting [14] is: TFE3-RCC viability, measured here: UOK145 Z-AUC.

On to `CCOC(=O)c1ncn2c1CN(C)C(=O)c1cc(F)ccc1-2`, for which the Z-AUC was 1.34 (inactive) in test [1], 1.08 in test [1] (setting [9]) and 1.29 in test [1] (measured here: PEO4 Z-AUC). In addition, the activity, negative = inhibition in test [2] (setting [10]) was 8.32% (inactive); in test [2] (setting [11]), 17% (inactive). Also, the Potency entry in test [3], in test [4], in test [5] and in test [6] was “inactive” each time.

For the molecule `CS(=O)(=O)CCNCc1ccc(-c2ccc3ncnc(Nc4ccc(OCc5cccc(F)c5)c(Cl)c4)c3c2)o1`, the values for the Z-AUC in test [1], in test [1] (setting [9]) and in test [1] (measured here: PEO4 Z-AUC) were 0.292 (inactive), 0.248 and 0.473, respectively. For the same molecule, the activity, negative = inhibition in test [2] (setting [10]) was 6.38% (inactive); in test [2] (setting [11]) it was -5.13% (inactive). The Potency result in test [3], in test [7], in test [4], in test [5] and in test [6] was “inactive” each time.

As to `Cc1cnc(C(=O)NCCc2ccc(S(=O)(=O)NC(=O)NC3CCCCC3)cc2)cn1`, the Z-AUC in test [1] was 0.935 (inactive); in test [1] (setting [9]) it was 0.686; in test [1] (measured here: PEO4 Z-AUC), 0.444. Further, the activity, negative = inhibition in test [2] (setting [10]) is 8.33% (inactive); in test [2] (setting [11]) it was 4.07% (inactive). The Potency result in test [3], in test [7], in test [4], in test [5] and in test [6] was “inactive” throughout.

As to `CN(C)c1nc(N(C)C)nc(N(C)C)n1`, the figures for the Z-AUC in test [1], in test [1] (setting [9]) and in test [1] (measured here: PEO4 Z-AUC) were 1.32 (inactive), 0.778 and 0.807, respectively. The activity, negative = inhibition in test [2] (at 12.8 µM (top of the series), parasite line A) is 7.93% (inactive); in test [2] (at 12.8 µM (top of the series), parasite line B) it was -1.03% (inactive). Besides, the Potency result in test [3], in test [7], in test [4], in test [5] and in test [6] was “inactive” throughout.

In the case of `O=C(c1ccc(F)cc1)C1CCN(CCn2c(=O)[nH]c3ccccc3c2=O)CC1`, the values for the z-score in test [8] (setting [12]), in test [8] (setting [13]) and in test [8] (setting [14]) were 0.795, 0.577 and 0.595, respectively. Also, the activity, negative = inhibition in test [2] (setting [10]) is 5.58% (inactive); in test [2] (setting [11]), 9.97% (inactive). Besides, the Potency result in test [3], in test [4], in test [5] and in test [6] was “inactive” each time. Moreover, the Potency in test [7] is 5010 nM (active).

Consider `COc1ccccc1N1CCN(CC(O)COc2cccc3ccccc23)CC1` (configuration not stated), for which the results for the z-score in test [8] (setting [12]), in test [8] (setting [13]) and in test [8] (setting [14]) were 0.719, 0.448 and -1.51, respectively. The activity, negative = inhibition in test [2] (setting [10]) was -3.66% (inactive); in test [2] (setting [11]), -18.8% (inactive). Moreover, the Potency entry in test [3], in test [4], in test [5] and in test [6] was “inactive” in each case. For the same molecule, in test [7], the Potency was 11200 nM (active).

Consider `O=C(Nc1ccc([N+](=O)[O-])cc1Cl)c1cc(Cl)ccc1O`, for which the results for the Z-AUC in test [1], in test [1] (setting [9]) and in test [1] (measured here: PEO4 Z-AUC) were -0.74 (inactive), -1.01 and -1.03, respectively. Also, the Potency in test [3] was 1780 nM (active); in test [7], 891 nM (active); in test [5], 794 nM (active).

Consider `COc1ccc(CCN(C)CCCC(C#N)(c2ccc(OC)c(OC)c2)C(C)C)cc1OC` (configuration not stated), for which the z-score is 0.794 in test [8] (setting [12]), 0.393 in test [8] (setting [13]) and 0.327 in test [8] (setting [14]). Moreover, the results for the activity, negative = inhibition in test [2] (setting [10]) and in test [2] (setting [11]) were 7.01% (inactive) and 8.01% (inactive), respectively. Moreover, the Potency entry in test [3], in test [5] and in test [6] was “inactive” throughout.

In the case of `C[C@](N)(Cc1ccc(O)c(O)c1)C(=O)O`, the z-score in test [8] (setting [12]) is 0.112; in test [8] (setting [13]), -0.114; in test [8] (setting [14]), -0.0394. For the same molecule, the activity, negative = inhibition in test [2] (setting [10]) was 5.92% (inactive); in test [2] (setting [11]), -9.27% (inactive). For the same molecule, the Potency entry in test [3], in test [7], in test [4], in test [5] and in test [6] was “inactive” in each case.

For the molecule `CCN1CCCC1CNC(=O)c1cc(S(=O)(=O)CC)c(N)cc1OC` (configuration not stated), the z-score in test [8] (setting [12]) worked out at 0.976; in test [8] (setting [13]), 0.754; in test [8] (setting [14]) it was 0.815.

For the molecule `CC(CCc1ccc(O)cc1)NCCc1ccc(O)c(O)c1` (configuration not stated), the activity, negative = inhibition was 7.14% (inactive) in test [2] (setting [10]) and -3.6% (inactive) in test [2] (setting [11]). The Potency result in test [3], in test [4], in test [5] and in test [6] was “inactive” throughout.
